This passage reports outcome results from PubChem BioAssay AID720513 (Broad Institute, 2013).

Structures are written as SMILES. Among all 2,100 compounds or so, about 480 (23%) were called active. About 5% were inconclusive and are not listed.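 How the source made its calls: active means fitted curve reaches 40% activation at or below the top valid concentration, in every replicate test; inconclusive means replicate tests disagree on the call; inactive means the rest, including activity in the opposite direction.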 Only a sample is shown. Entries that show only a call come without a potency. Potency and affinity values are given separately.

The nature of this assay: activators raising PGC1a acetylation in cells, dose response, cell-based, cherry-picked samples, set 6 (AID 720513).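 Further: cells made to overexpress flag tagged PGC1a plus GCN5 acetyltransferase by viral infection.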 To be noted: U2OS PGC1a acetylation AlphaLISA, overnight, 0 = neutral, -100 = inhibitor control; series mostly up to 19.5 µM.
In the case of `Cc1cc(C(=O)Nc2cccc3c2O[C@H](CN(C)C(=O)Nc2ccc4c(c2)OCO4)[C@@H](C)CN([C@H](C)CO)C3=O)n(C)n1`, the compound was classed as inactive. In the case of `C[C@H]1CN([C@@H](C)CO)C(=O)CCCn2nncc2CO[C@@H]1CN(C)C(=O)Nc1ccc2c(c1)OCO2` it was “inactive”. In the case of `C[C@H]1CN([C@@H](C)CO)C(=O)c2cccc(NC(=O)c3ccncc3)c2O[C@H]1CN(C)C(=O)Nc1ccc2c(c1)OCO2` it was “inactive”; in that of `C[C@H]1CN([C@@H](C)CO)C(=O)Cc2cc(NS(=O)(=O)c3ccc(F)cc3)ccc2O[C@@H]1CN(C)C(=O)Nc1ccc2c(c1)OCO2`, “inactive”. The entry for `OCCN(Cc1ccccc1)CC1CCCCC1` is “inactive”. Regarding `O=C(Nc1ccccc1F)N1CCCCN2[C@@H](CO)[C@@H](c3ccc(C#Cc4ccccc4)cc3)[C@@H]2C1`, the call was inactive. As to `CC(=O)Nc1cccc(-c2ccnc3c2CC(C)(C(=O)Nc2ccc(C(C)C)cc2)O3)c1` (centres undefined), the outcome was inactive.

As to `COc1ccc(NC(=O)C2(C)Cc3c(-c4cccc(NC(C)=O)c4)ccnc3O2)cn1` (centres undefined), the result was inactive. In the case of `C[C@@H]1CCCCO[C@@H](CN(C)CC2CC2)[C@@H](C)CN([C@H](C)CO)C(=O)c2cc(NC(=O)C3CCCCC3)ccc2O1` it was “inactive”; in that of `CC(=O)Nc1ccc(C(=O)OC2CCOC2=O)cc1` (centres undefined), “inactive”. In the case of `NC(=O)c1ccc(NC(=O)C#Cc2ccccc2)cc1` it was “inactive”. In the case of `COc1ccccc1OCCn1c(C(C)O)nc2ccccc21` (centres undefined) it was “inactive”; in that of `COc1ccccc1C(=O)Nc1ccc2c(c1)C(=O)N(C)C[C@H](OC)[C@H](C)CN(CC1CC1)[C@@H](C)CO2`, “inactive”; in that of `CCCn1c(=O)c2ccccc2n2c(SCc3c(C(=O)OCC)oc4ccccc34)nnc12`, “inactive”. `CCCCOc1ccc(/C=C/C(=O)OCC(=O)c2c(N)n(C)c(=O)n(C)c2=O)cc1OCC`: the compound was classed as inactive.

Regarding `COc1ccccc1-c1ccc([C@@H]2[C@H](CO)N(C(C)=O)C23CN(C(C)=O)C3)cc1`, the compound was called inactive. In the case of `C[C@H](CO)N1C[C@H](C)[C@H](CN(C)S(=O)(=O)c2ccc(F)cc2)Oc2ccc(NS(=O)(=O)c3cn(C)cn3)cc2C1=O`, the result was inactive. In the case of `O=C(Nc1ccc(C(F)(F)F)cc1)N1C[C@@H]2N[C@H](C1)C2c1ccc(-c2cccc(F)c2)cc1` (some centres undefined) it was “inactive”.

Turning to `CCN(CC)C(=O)c1ccc(O)c(OC)c1`, the compound was called inactive.

For `COc1ccc(NC(=O)N(C)C[C@@H]2OCCCC[C@@H](C)Oc3ccc(NC(=O)Cc4ccccc4)cc3C(=O)N([C@H](C)CO)C[C@@H]2C)cc1`, the compound was called inactive.

On to `CC(C)NC(=O)Nc1ccc2c(c1)C(=O)N([C@@H](C)CO)C[C@@H](C)[C@H](CN(C)S(=O)(=O)c1ccccc1)OCCCC[C@@H](C)O2`, for which the call was inactive. In the case of `CC(C)NC(=O)Nc1ccc2c(c1)C(=O)N([C@H](C)CO)C[C@@H](C)[C@H](CN(C)S(=O)(=O)c1ccccc1)OCCCC[C@@H](C)O2` it was “inactive”; in that of `CC(C)NC(=O)Nc1ccc2c(c1)C(=O)N([C@@H](C)CO)C[C@@H](C)[C@H](CN(C)C(=O)NC(C)C)OCCCC[C@@H](C)O2`, “inactive”.

As for `C[C@@H]1CCCCO[C@H](CN(C)C(=O)Cc2ccccc2)[C@H](C)CN([C@@H](C)CO)C(=O)c2cc(N(C)C)ccc2O1`, the outcome was inactive. In the case of `C[C@@H]1CCCCO[C@@H](CN(C)C)[C@@H](C)CN([C@H](C)CO)C(=O)c2cc(NS(=O)(=O)c3ccc(Cl)cc3)ccc2O1` it was “inactive”; in that of `C[C@@H]1CN([C@@H](C)CO)C(=O)c2cc(N(C)C)ccc2O[C@@H](C)CCCCO[C@H]1CN(C)C(=O)c1ccncc1`, “inactive”; in that of `CCCN(C)C[C@H]1OCCCC[C@@H](C)Oc2ccc(NS(=O)(=O)c3ccc(Cl)cc3)cc2C(=O)N([C@@H](C)CO)C[C@H]1C`, “inactive”. As for `O=C1CC2CS(=O)(=O)CC2N1c1ccc(Cl)cc1Cl` (centres undefined), the compound was classed as inactive.

Turning to `NS(=O)(=O)c1ccc(CCNC2CC(=O)N(Cc3ccccc3)C2=O)cc1` (centres undefined), the call was inactive. In the case of `O=C1CCN(S(=O)(=O)c2ccc(Cl)cc2)N1` it was “inactive”; in that of `Cc1cc(C)n(CCc2nc3c4ccccc4n(CC#N)c(=O)n3n2)n1`, “inactive”; in that of `Cc1ccc(C(=O)Cn2c(C(=O)OCCO)cc3ccccc32)cc1`, “inactive”. In the case of `COc1cc(C(=O)O)ccc1Cl` it was “inactive”; in that of `Cc1ccc(Cn2ncc(Cl)c(Cl)c2=O)cc1`, “inactive”. In the case of `Cc1noc(C)c1S(=O)(=O)Nc1ccc2c(c1)C(=O)N([C@@H](C)CO)C[C@@H](C)[C@@H](CN(C)CC1CCCCC1)OCCCC[C@@H](C)O2` it was “inactive”; in that of `Cc1ccc(S(=O)(=O)Nc2ccc3c(c2)C(=O)N([C@H](C)CO)C[C@@H](C)[C@@H](CN(C)C(=O)NC(C)C)OCCCC[C@H](C)O3)cc1`, “inactive”; in that of `C[C@H]1CCCCO[C@H](CN(C)C(=O)Nc2cccc3ccccc23)[C@@H](C)CN([C@@H](C)CO)C(=O)c2cc(N(C)C)ccc2O1`, “inactive”. For the compound `Cc1noc(C)c1S(=O)(=O)Nc1ccc2c(c1)C(=O)N([C@H](C)CO)C[C@@H](C)[C@@H](CN(C)S(=O)(=O)c1cccs1)OCCCC[C@H](C)O2`, the call was inactive. Take `Cc1ccc(S(=O)(=O)Nc2ccc3c(c2)C(=O)N([C@H](C)CO)C[C@H](C)[C@H](CN(C)C(=O)NC(C)C)OCCCC[C@@H](C)O3)cc1`: the call was inactive. In the case of `C[C@H](CO)N1C[C@H](C)[C@@H](CN(C)C(=O)Nc2cccc3ccccc23)OCCCC[C@H](C)Oc2ccc(N(C)C)cc2C1=O` it was “inactive”. In the case of `COc1ccc(NC(=O)Nc2ccc3c(c2)C(=O)N([C@H](C)CO)C[C@H](C)[C@@H](CN(C)S(=O)(=O)c2ccc(Cl)cc2)O3)cc1` it was “inactive”; in that of `C=C1CCN(c2ccc(C(=O)NCc3ccccc3)cc2[N+](=O)[O-])CC1`, “inactive”; in that of `C[C@H]1CN([C@@H](C)CO)C(=O)Cc2cc(NS(=O)(=O)c3ccc(Cl)cc3)ccc2O[C@H]1CN(C)Cc1ccc(-c2ccccc2)cc1`, “inactive”.

With `O=C(Nc1ccc(Cl)c(Cl)c1)N[C@@H]1CC[C@H](CCn2cc(C3CC3)nn2)O[C@H]1CO`, the call was inactive.

On to `O=S(=O)(N[C@@H]1CC[C@@H](CCNS(=O)(=O)c2ccccc2Cl)O[C@H]1CO)c1ccccc1`, for which the compound was called inactive. On to `C[C@@H]1CN([C@@H](C)CO)S(=O)(=O)c2ccc(-c3ccc(C#N)cc3)cc2O[C@H]1CN(C)C(=O)CN(C)C`, for which the compound was classed as inactive. With `CC(C)C#Cc1cnc2c(c1)C(=O)N([C@@H](C)CO)C[C@@H](C)[C@@H](CN(C)C(=O)CN1CCOCC1)O2`, the outcome was inactive.

For `CCCN(CC)c1ncnc2[nH]ncc12`, the outcome was inactive. In the case of `CCCOC1CCCN(C(=O)c2cc(Cl)c(Cl)cc2C(=O)O)C1` (centres undefined) it was “inactive”; in that of `COc1ccc(-n2nc(C#N)c(Cl)cc2=O)cc1`, “inactive”. Take `C[C@H](CO)N1C[C@H](C)[C@H](CN(C)Cc2ccc(Oc3ccccc3)cc2)Oc2c(NC(=O)Nc3ccc4c(c3)OCO4)cccc2C1=O`: the call was inactive. In the case of `Cc1ccc(N2C(=O)c3ccccc3NC2C(C)Cc2ccc3c(c2)OCO3)cc1` (centres undefined) it was “inactive”; in that of `Cc1ccc(S(=O)(=O)N(C)C[C@@H]2OCCCC[C@H](C)Oc3ccc(NS(C)(=O)=O)cc3C(=O)N([C@@H](C)CO)C[C@@H]2C)cc1`, “inactive”; in that of `Cc1nc2ccccc2n2c(O)c(CC(=O)O)cc12`, “inactive”.

Turning to `Cc1ccc(S(=O)(=O)N(C)C[C@H]2OCCCC[C@H](C)Oc3ccc(N(C)C)cc3C(=O)N([C@H](C)CO)C[C@@H]2C)cc1`, the compound was called inactive. The entry for `C(=C\c1ccccc1)/CN1CCN(C(c2ccnc3ccccc23)c2nnnn2C2CCCCC2)CC1` (centres undefined) is “inactive”; for `COc1cccc(CNC(=O)CCC2CCCN(Cc3ccc(OC(F)F)cc3)C2)c1` (centres undefined) it is “inactive”.

On to `COc1ccc(C[C@@H]2OC3(C=CC(=O)C=C3)O[C@H]2Cc2ccc(OC)cc2)cc1`, for which the compound was classed as inactive.

As to `CC(=O)N(CCC(Cc1ccccc1)c1ccc2c(c1)OCO2)Cc1ccccc1F` (centres undefined), the compound was classed as inactive. As for `O=C(CN1CCOCC1)N[C@H]1CC[C@H](CCNC(=O)Nc2cc(F)ccc2F)O[C@H]1CO`, the compound was called inactive.

Take `Cn1c(C(C#N)C(=O)c2sc3ccccc3c2Cl)nc2ccccc21` (centres undefined): the outcome was inactive.

On to `CC1CCCN(C(=O)Cc2ccc(F)cc2)C1` (centres undefined), for which the call was inactive.

Take `CC(c1ccccc1)C1CC(=O)N(c2ccc([N+](=O)[O-])cc2)C1=O` (centres undefined): the compound was called inactive. The entry for `CN1CCN(c2ccc([N+](=O)[O-])cc2C(=O)Nc2ccccc2)CC1` is “inactive”. For `Cc1cccc(N2CCN(CC3CCCCC3)CC2)c1C`, the call was inactive.

In the case of `Cc1ccc(N2CCN(CC(O)COC3CCCCC3)CC2)cc1` (centres undefined), the result was inactive.

Turning to `CCC(=O)N1CCN(c2ccc(Cl)cc2NC(=O)c2ccc([N+](=O)[O-])o2)CC1`, the outcome was inactive.

As for `CC(C)C(NC(=O)c1ccc(C(C)(C)C)cc1)C(=O)O` (centres undefined), the outcome was inactive. Turning to `C[C@@H]1CCCCO[C@H](CN(C)C(=O)NC2CCCCC2)[C@@H](C)CN([C@@H](C)CO)C(=O)c2cc(NC(=O)NC3CCCCC3)ccc2O1`, the result was inactive.

As for `N#Cc1c(-c2ccccc2)c(-c2ccccc2)nn(CC(=O)NNC(=O)Nc2ccc(Cl)cc2)c1=O`, the result was inactive.

On to `O=C(c1nc2nc(-c3ccccc3)cc(C(F)(F)F)n2n1)N1CCCCC1`, for which the compound was classed as inactive.

Consider `CC[C@H](C)[C@H](NC(=O)c1ccc(Cl)cc1)C(=O)OCC(=O)c1ccc2c(c1)NC(=O)CO2`, for which the compound was called inactive. As to `OCC1(Cc2ccc(F)cc2F)CCCN(Cc2ccc(Cl)cc2)C1` (centres undefined), the call was inactive.

As to `COc1cccc(CN2CCC(CO)(CC3CCCCO3)CC2)c1` (centres undefined), the outcome was inactive.

In the case of `N#Cc1cccc(-c2ccc(C3[C@@H]4CN(Cc5ccccc5F)C[C@H]3N4)cc2)c1` (some centres undefined), the call was inactive.

With `COc1cccc(C2c3[nH]c4ccccc4c3CCN2Cc2cnc(C)s2)c1OC` (centres undefined), the call was inactive. In the case of `CCc1nccn1S(=O)(=O)c1cc(C)c(OC)cc1C` it was “inactive”; in that of `COc1ccc(NC(=O)N[C@H]2CC[C@@H](CCn3cc(-c4ccccc4F)nn3)O[C@H]2CO)cc1`, “inactive”; in that of `CCOCCCNC(=O)C1CCN(C(=O)Nc2ccc(C)cc2)CC1`, “inactive”. In the case of `CC(C(=O)N1CCc2ccccc2C1)N(c1ccccc1)S(C)(=O)=O` (centres undefined) it was “inactive”; in that of `Cc1cc(=O)[nH]c(SCC(=O)N2CCc3ccccc3C2)n1`, “inactive”. In the case of `CN(C)S(=O)(=O)c1cc(NC(=O)CN2CCc3ccccc32)ccc1Cl` it was “inactive”; in that of `CCOC(=O)c1ccc(NC(=O)CCS(=O)(=O)c2ccc(Br)s2)cc1`, “inactive”; in that of `CCOC(=O)c1cnn(-c2ccccc2)c1-n1cccc1C(=O)C(=O)Nc1ccc(F)cc1`, “inactive”.
